High-throughput results: PubChem BioAssay, several laboratories
CYP2C19 act – human CYP2C19 activators, primary screen, biochemical, luminescence. Cytochrome P450 2C19 (Homo sapiens), P33261. AID 1025, 2008. 96,000 tested, under 10 active. activation factor at 5 µM. recombinant CYP2C19, luciferin-H EGE luminescence; stronger effect = higher value; 0 = fully inhibited enzyme, 1 = untreated enzyme;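 active means activation factor of at least 2 at 5 µM in the primary screen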;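 further: 0 = wells with 2.5 mM tranylcypromine and 1 = vehicle-only wells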
Target sequence (P33261 whole entry, looked up): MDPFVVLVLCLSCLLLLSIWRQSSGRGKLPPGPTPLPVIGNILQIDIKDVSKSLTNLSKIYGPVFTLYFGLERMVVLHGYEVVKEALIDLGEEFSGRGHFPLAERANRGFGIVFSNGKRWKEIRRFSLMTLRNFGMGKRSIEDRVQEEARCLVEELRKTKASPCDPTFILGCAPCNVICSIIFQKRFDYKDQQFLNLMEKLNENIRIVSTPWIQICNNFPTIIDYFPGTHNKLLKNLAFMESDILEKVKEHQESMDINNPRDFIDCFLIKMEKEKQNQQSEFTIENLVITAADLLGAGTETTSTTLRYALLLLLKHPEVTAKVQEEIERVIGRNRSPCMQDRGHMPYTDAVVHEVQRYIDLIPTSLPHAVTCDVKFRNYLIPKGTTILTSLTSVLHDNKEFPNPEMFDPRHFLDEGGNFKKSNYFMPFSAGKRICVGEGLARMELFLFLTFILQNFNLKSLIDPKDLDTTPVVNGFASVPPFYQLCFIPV
CYP2C9 activ – human CYP2C9 activators, primary screen, biochemical, luminescence | recombinant CYP2C9, luciferin-H conversion; stronger effect = higher value; factor 1 = untreated enzyme, 0 = blocked | activation factor at 5 µM | AID 1024, 2008 | actives 1.4% (n = 96,000) | Cytochrome P450 2C9 (Homo sapiens), P11712;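 active means activation factor of 2 or more for CYP2C9 at a 5 µM dose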;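 further: 0 = sulfaphenazole-blocked wells and 1 = vehicle-only wells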
CYP2C19 inhib – blockers of cytochrome P450 2C19 activity – biochemical, luminescence, ADME assay, primary screen; P33261; CYP2C19 Supersomes, luciferin-H EGE luminescence, 30 min; inhibition, % at 5 µM; actives 21% (n = 96,000);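 active means CYP2C19 inhibition above a set limit at 5 µM in the primary screen, cut at about 50% in these data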;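 further: plate controls were negative control wells for no effect and 2.5 mM tranylcypromine positive control for full effect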
CYP2C9 inhib – blockers of cytochrome P450 2C9 activity – biochemical, luminescence, ADME assay, primary screen; inhibition, % at 5 µM; P11712; CYP2C9 Supersomes, luciferin-H conversion; actives 20% (n = 96,000);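 active means blocking of liver enzyme CYP2C9 beyond about 50% at 5 µM, limit read from the data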
EphB4 antag – EphB4-ephrin-B2 interaction antagonists, primary screen, biochemical, TNYL-RAW peptide probe, fluorescence polarization; Ephrin type-B receptor 4 (Homo sapiens), P54760; actives 0.15% (n = 97,000); AID 720, 2007; EphB4 LBD / TNYL-RAW-Alexa532 peptide; inhibition, % at 7 µM;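 active means inhibition above the screen-wide mean inhibition plus 3 SD, cut at about 15% in these data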;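 further: 0% = DMSO wells and 100% = excess unlabeled TNYL-RAW peptide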
Numbers without * were called inactive; · = no result shown. The list is not random: actives were taken first. Their share in the collection is about 27%.

SMILES | CYP2C19 act | CYP2C9 activ | CYP2C19 inhib | CYP2C9 inhib | EphB4 antag
Cc1cc(N2C(=O)CCC2=O)ccc1NC(=O)c1cccs1 | 1.1 | 1.1 | -5 | -6 | 3
O=C(Nc1ccc(F)cc1)c1sccc1SCc1cccc(C(F)(F)F)c1 | 0.6 | 0.4 | 36 | 65* | 6
COCc1cc(=O)n2[nH]c(-c3ccccc3)cc2n1 | 0.7 | 0.6 | 34 | 38 | 0
COc1ccccc1C(=O)Nc1ccc(N2CCN(S(C)(=O)=O)CC2)cc1 | 0.5 | 1.8 | 53* | -81 | -2
CC(=O)c1ccc(NC(=O)c2ccc3nc(-c4ccco4)c(-c4ccco4)nc3c2)cc1 | 0.9 | 0.7 | 6 | 27 | -3
CN(Cc1ccccc1)Cc1nc2c([nH]1)c(=O)[nH]c(=O)n2C | 1.1 | 1.2 | -14 | -25 | 3
CCN1CCN(c2nc3ccccc3nc2C(C#N)C(=O)OC2CCCCC2)CC1 (configuration not stated) | 0.9 | 0.8 | 6 | 20 | -1
N#CC1=C(SCc2ccccc2)NC(=O)CC1c1cccc(O)c1 (configuration not stated) | 0.2 | 0.4 | 78* | 62* | -5
CC1(C)CC(=O)CC(C)(C)N1OC(=O)c1ccncc1 | 0.3 | 0.5 | 67* | 52* | 3
COc1cc(C(=O)NCCc2nc3ccccc3n2C)cc(OC)c1OC | · | · | · | · | 4
COc1ccc(C(=O)Nc2ccc(S(=O)(=O)N3CCOCC3)cc2)cc1OC | 1.1 | 0.9 | -6 | 11 | -2
Cc1ccsc1C1Nc2ccc3ncccc3c2C2=C1C(=O)CCC2 (configuration not stated) | 0.1 | 0.2 | 90* | 85* | -3
COc1ccc(OC)c(S(=O)(=O)Nc2ccc(C)c(C)c2)c1 | 0 | 0.2 | 99* | 84* | 7
O=C(Nc1nccs1)c1cc2c(s1)CCCCC2 | 0.7 | 0.7 | 31 | 33 | 0
COc1ccc(C(=O)NCC(c2cccnc2)N2CCN(c3ccc(F)cc3)CC2)cc1OC (configuration not stated) | · | · | · | · | 6
COc1ccc(C(=O)N=c2nc3ccccn3s2)cc1 | 0.4 | 0.7 | 65* | 33 | ·
O=C(Cc1cccc2ccccc12)Nc1ccc(-c2cc3ccccc3oc2=O)cc1 | 1 | 0.6 | -2 | 37 | 4
O=C(Nc1ccc2c(c1)OCO2)c1ccc(Br)o1 | 0.1 | 0.4 | 85* | 60* | -3
Cc1noc(C)c1COc1ccc(C(=O)OCC(=O)c2ccc3c(c2)OCCO3)cc1 | 1.2 | 1.1 | -18 | -8 | -4
Cc1nnc(SCC(=O)NC(C)(C)C)n1CCc1ccccc1 | · | · | · | · | 2
COc1ccccc1CN1CCN(S(=O)(=O)c2ccccc2)CC1 | 0.4 | 0.4 | 62* | 63* | 1
Cc1noc(NS(=O)(=O)c2ccc(NC(=O)CCC3CCCC3)cc2)c1C | 0.8 | 0.7 | 18 | 28 | -5
COc1cc2c(C(=O)NCCCN3CCN(c4cccc(Cl)c4)CC3)cn(C)c(=O)c2cc1OC | 0.8 | 0.8 | 22 | 18 | 2
O=C(NC1CCCC1)C(c1ccncc1)N(Cc1cccs1)C(=O)c1csnn1 (configuration not stated) | 0.6 | 0.5 | 37 | 54* | 6
O=C(Nc1cccnc1)c1cc(-c2ccc3c(c2)OCO3)on1 | 1 | 1 | 3 | 3 | -9
SMILES | CYP2C19 act | CYP2C9 activ | CYP2C19 inhib | CYP2C9 inhib | EphB4 antag
CCOc1cc(S(=O)(=O)N2CCN(Cc3ccccc3)CC2)ccc1Br | 0 | 0.6 | 97* | 41 | -5
O=C(CSc1nnnn1C1CCCCC1)NCc1ccc2c(c1)OCO2 | 0.1 | 0.1 | 92* | 92* | -11
CCN=C1SC(CC(=O)NC(C)C)C(=O)N1CC (configuration not stated) | 0.9 | 1.4 | 7 | -42 | -7
COc1cc(-c2nnc3sc(-c4cccs4)nn23)cc(OC)c1OC | 0.3 | 0.2 | 70* | 80* | ·
CCN1CCN(C(c2cc(OC)c(OC)c(OC)c2)c2nnnn2C(C)C)CC1 (configuration not stated) | 0.9 | 1.1 | 7 | -6 | 4
O=C(Cn1nc(-c2ccc(Cl)cc2)ccc1=O)N1CCN(c2ccccc2)CC1 | 0.7 | 0.5 | 25 | 52* | -2
O=S(=O)(NCCc1ccncc1)c1ccc(S(=O)(=O)N2CCCCCC2)cc1 | 0 | 0.1 | 99* | 92* | 2
COCCn1c(SCC(=O)Nc2sc(C)c(C)c2C#N)nnc1C(C)C | 0.2 | 0.1 | 80* | 92* | -7
COc1cc(OC)c(S(=O)(=O)NCc2ccco2)cc1S(=O)(=O)NCc1ccco1 | 1.1 | 1.1 | -9 | -7 | 7
Cc1cccc(NC(=O)CC(C)(C)C)c1 | 0.6 | 1 | 42 | -3 | 2
COc1ccc(N(C)C(=O)c2cnc(N3CCN(c4ncccn4)CC3)c3ccccc23)cc1 | 0.2 | 0.3 | 79* | 69* | 2
Cc1c(Cl)cccc1NC(=O)Cn1cccc1 | 0.8 | 1 | 25 | -1 | -2
CCNC(=S)NNC(=O)c1cc(CC(C)C)nc2ccccc12 | 0.9 | 0.4 | 10 | 64* | -4
O=C(CSc1nc2scc(-c3ccco3)c2c(=O)n1-c1ccccc1)NCC1CCCO1 (configuration not stated) | 0.5 | 0.3 | 52* | 71* | -1
OC(COc1ccc2ccccc2c1Cl)CN1CCOCC1 (configuration not stated) | 0.5 | 1.2 | 54* | -17 | 2
CCCS(=O)(=O)N1CCCC(c2nc(-c3cccc(OC)c3)no2)C1 (configuration not stated) | 0.2 | 0.2 | 80* | 77* | 7
CCOc1ccc(C(=O)Nc2ccc(S(=O)(=O)N3CCOCC3)cc2)cc1OCC | 1.1 | 0.9 | -7 | 9 | ·
Cc1cccc(-c2cc(C(=O)Nc3sc(C)c(C)c3C(N)=O)c3ccccc3n2)c1 | 1 | 0.3 | 0 | 69* | -4
Cc1ccc(Cl)cc1N1CCN(S(=O)(=O)c2cnc[nH]2)CC1 | 0 | 0 | 99* | 97* | -3
O=C(CC1Nc2ccccc2NC1=O)c1ccccc1 (configuration not stated) | 1 | 1 | 2 | 0 | 13
O=C1CC(Cc2ccccc2)C(=O)N1CCc1ccc2c(c1)OCO2 (configuration not stated) | 0.1 | 0.8 | 86* | 23 | 2
CC1(C)CCCC2=C1CC1C(=O)N(O)C(=O)C1C2 (configuration not stated) | 1.1 | 1.2 | -6 | -19 | 0
CCOC(=O)CNC(=O)CSc1nnnn1-c1ccc(C)c(C)c1 | 0.8 | 2.6* | 17 | -163 | 2
O=C(c1ccc(COc2ccccc2Cl)o1)N1CCN(Cc2ccc3c(c2)OCO3)CC1 | 0.3 | 0.1 | 72* | 87* | 18*
CCc1nc2ccccc2n1CCC(=O)O | · | · | · | · | -6
O=C(c1cccs1)N(Cc1cccc(Cl)c1)C1CCS(=O)(=O)C1 (configuration not stated) | 0.8 | 0.7 | 17 | 28 | -5
